This is an account of results in PubChem BioAssay (Tox21).

Structures are written as SMILES. Calls of active or inactive are those of the source. Calls follow the shape of the dose curve; as a rule, active = well fitted inhibition curve with a large enough effect in the repeat runs (not every such curve was filed as active); inconclusive = weak or mixed curves; inactive = flat fitted curve, though single readings scatter.

Thyrotropin-releasing hormone receptor (Homo sapiens), sequence (P34981 whole entry, looked up): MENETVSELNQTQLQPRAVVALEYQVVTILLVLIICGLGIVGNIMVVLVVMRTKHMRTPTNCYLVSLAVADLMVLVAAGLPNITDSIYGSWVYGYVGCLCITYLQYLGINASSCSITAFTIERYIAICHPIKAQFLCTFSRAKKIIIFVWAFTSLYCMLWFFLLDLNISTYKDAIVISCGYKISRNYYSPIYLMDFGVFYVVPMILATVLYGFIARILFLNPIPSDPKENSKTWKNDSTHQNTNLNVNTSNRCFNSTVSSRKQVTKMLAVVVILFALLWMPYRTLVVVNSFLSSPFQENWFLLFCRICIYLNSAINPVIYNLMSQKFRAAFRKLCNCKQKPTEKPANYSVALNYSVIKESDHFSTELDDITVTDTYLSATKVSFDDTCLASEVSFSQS

The target in this experiment is Thyrotropin-releasing hormone receptor (Homo sapiens) (UniProt P34981). As to the kind of experiment: qHTS assay to identify small molecule antagonists of the thyrotropin-releasing hormone receptor (TRHR) signaling pathway (AID 1346877). Particulars: TRHR-HEK293, TRH-induced calcium fluorescence, antagonist mode; series mostly up to 51.3 µM. The method, boiled down:
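Human TRHR in HEK293 cells; inhibition of the intracellular calcium rise triggered by 1 nM TRH was followed by fluorescence over 3 min. Compounds were run at 15 concentrations, three replicates each.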
Consider `Nc1nc(Cl)nc2c1ncn2[C@H]1C[C@H](O)[C@@H](CO)O1`, for which the result was inactive.

Consider `Cc1cc(SC2=C(O)C[C@@](CCc3ccc(N)cc3)(C(C)C)OC2=O)c(C(C)(C)C)cc1CO`, for which the outcome was inactive.

For the compound `CC(C)=CCCC(C)C=O` (stereo not given), the outcome was inactive.

Regarding `CCC(C)CCCC(C)(C)O` (stereo not given), the outcome was inactive.

`CC1(COc2ccc(CC3SC(=O)NC3=O)cc2)CCCCC1` (stereo not given): the result was inactive.

Consider `Cc1c(Nc2ncccc2C(=O)O)cccc1C(F)(F)F`, for which the outcome was inactive.

In the case of `CC(C)C/C=C(\C=O)c1ccccc1`, the outcome was inactive.

Regarding `CC/C=C\CCO`, the outcome was inactive.

For the compound `CCCCCCCCCCCCCCCCN`, the outcome was inactive.

With `O=C(OCCCCCOC(=O)c1ccccc1)c1ccccc1`, the result was inactive.

In the case of `C=CC(C)CCC=C(C)C` (stereo not given), the result was inactive.

Consider `Nc1ccc(-c2ccc(F)cc2)cc1`, for which the outcome was inactive.

Regarding `CCCC(=O)OCCC(C)C`, the result was inactive.

Consider `CC(C)NC(=O)c1ccccc1N`, for which the outcome was inactive.

With `NC(=O)c1ccccc1C(N)=O`, the result was inactive.

In the case of `CCc1ccc2c(c1)C(=O)c1ccccc1C2=O`, the result was inactive.

Take `CC(C)C[C@H](NC(=O)[C@H](Cc1ccccc1)NC(=O)c1cnccn1)B(O)O`: the outcome was inactive.

Regarding `CC(C)(C(=O)O)c1ccc(C(O)CCCN2CCC(C(O)(c3ccccc3)c3ccccc3)CC2)cc1` (stereo not given), the result was inactive.

Take `CCCc1ccc(OC)cc1`: the result was inactive.

As to `O=C1CCCN1CCO`, the outcome was inactive.

Turning to `O=C(Cl)c1ccc(F)c(Cl)c1`, the result was inactive.

Regarding `O=C(O)CCc1nc2ccccc2[nH]1`, the result was inactive.

Regarding `CCC(C(=O)O)c1ccc(N2Cc3ccccc3C2=O)cc1` (stereo not given), the outcome was inactive.

`O=C(C1CCCCC1)N1CC(=O)N2CCCc3ccccc3C2C1` (stereo not given): the outcome was inactive.

Consider `O=C(O)c1cccc(C(=O)O)c1C(=O)O`, for which the outcome was inactive.

In the case of `CCCCCO`, the result was inactive.

Consider `O=C(OCCN1CCOCC1)c1cccnc1Nc1cccc(C(F)(F)F)c1`, for which the result was inactive.

Take `C[C@H](N)C(=O)N[C@@H](C)C(=O)NC1[C@H]2CN(c3nc4c(cc3F)c(=O)c(C(=O)O)cn4-c3ccc(F)cc3F)C[C@@H]12` (stereo not given in full): the outcome was inactive.

Take `CC(CCl)OC(C)CCl` (stereo not given): the result was inactive.

As to `O=c1[nH][nH]c2ccccc12`, the outcome was inactive.
